Measurements: the supplement of paper PMC11732987, “Enantioselective OTUD7B fragment discovery through chemoproteomics screening and high-throughput optimisation” (Communications Chemistry, 2025)

Legend:
Assay in all cases: log2 ratio of Biotin-Ahx-Ub-VS probe labelling (fragment/DMSO); higher = less target engagement (more negative = stronger competition), active = hit call of the paper (q ≤ 0.05, log2 ratio ≤ -1)
Conditions in all cases: compound concentration: 200 uM; treatment time: 3 h
USP19 = biological target: T1, USP19 (UniProt O94966)
T1 sequence (whole entry): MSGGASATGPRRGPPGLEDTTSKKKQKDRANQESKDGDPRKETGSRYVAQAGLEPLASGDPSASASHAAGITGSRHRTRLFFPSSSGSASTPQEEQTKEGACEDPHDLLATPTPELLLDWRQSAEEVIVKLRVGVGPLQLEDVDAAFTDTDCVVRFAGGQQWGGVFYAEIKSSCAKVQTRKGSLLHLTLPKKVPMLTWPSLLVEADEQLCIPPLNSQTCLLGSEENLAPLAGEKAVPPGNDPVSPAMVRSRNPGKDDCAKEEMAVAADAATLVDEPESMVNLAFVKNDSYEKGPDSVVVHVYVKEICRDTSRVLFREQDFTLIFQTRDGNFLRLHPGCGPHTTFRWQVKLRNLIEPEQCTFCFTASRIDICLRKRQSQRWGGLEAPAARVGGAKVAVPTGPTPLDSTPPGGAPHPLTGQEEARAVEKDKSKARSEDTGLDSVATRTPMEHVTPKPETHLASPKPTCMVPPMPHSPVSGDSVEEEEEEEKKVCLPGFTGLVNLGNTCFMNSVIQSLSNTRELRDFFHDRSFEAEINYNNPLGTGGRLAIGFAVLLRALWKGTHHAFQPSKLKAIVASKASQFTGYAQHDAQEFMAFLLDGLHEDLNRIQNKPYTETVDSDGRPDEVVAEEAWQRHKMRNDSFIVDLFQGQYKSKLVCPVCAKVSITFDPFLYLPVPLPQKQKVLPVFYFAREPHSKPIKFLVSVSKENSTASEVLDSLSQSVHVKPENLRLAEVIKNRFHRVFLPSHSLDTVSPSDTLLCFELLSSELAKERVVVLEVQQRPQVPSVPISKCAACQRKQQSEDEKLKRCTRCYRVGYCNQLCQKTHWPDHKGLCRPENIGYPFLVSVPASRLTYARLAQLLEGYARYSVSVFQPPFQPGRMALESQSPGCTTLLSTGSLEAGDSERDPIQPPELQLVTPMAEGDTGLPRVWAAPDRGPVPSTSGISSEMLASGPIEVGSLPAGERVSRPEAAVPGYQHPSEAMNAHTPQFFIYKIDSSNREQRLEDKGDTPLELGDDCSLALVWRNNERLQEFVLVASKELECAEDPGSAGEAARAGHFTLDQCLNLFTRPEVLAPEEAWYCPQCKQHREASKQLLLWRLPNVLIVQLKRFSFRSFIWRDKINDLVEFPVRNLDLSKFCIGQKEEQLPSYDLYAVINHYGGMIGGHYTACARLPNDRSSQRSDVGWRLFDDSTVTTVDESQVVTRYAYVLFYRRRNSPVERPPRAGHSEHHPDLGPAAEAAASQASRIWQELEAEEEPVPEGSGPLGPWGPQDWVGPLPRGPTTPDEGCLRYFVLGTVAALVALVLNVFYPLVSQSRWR
In short: (§1)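 Fragment (200 µM) or vehicle was incubated for 3 h with triplicate HEK293T lysate samples of 495 µg, which were then treated with Biotin-Ahx-Ub-VS at 0.5 µM final for 1 h. Labelled DUBs were enriched on NeutrAvidin, digested with LysC and trypsin, and analysed by diaPASEF LC-MS/MS. Values are average log2 fragment/vehicle ratios from an unpaired t-test on global-median-normalised Spectronaut label-free quantities, using proteins with ≥2 unique peptides.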

USP22 = biological target: T2, USP22 (UniProt Q9UPT9)
T2 sequence (whole entry): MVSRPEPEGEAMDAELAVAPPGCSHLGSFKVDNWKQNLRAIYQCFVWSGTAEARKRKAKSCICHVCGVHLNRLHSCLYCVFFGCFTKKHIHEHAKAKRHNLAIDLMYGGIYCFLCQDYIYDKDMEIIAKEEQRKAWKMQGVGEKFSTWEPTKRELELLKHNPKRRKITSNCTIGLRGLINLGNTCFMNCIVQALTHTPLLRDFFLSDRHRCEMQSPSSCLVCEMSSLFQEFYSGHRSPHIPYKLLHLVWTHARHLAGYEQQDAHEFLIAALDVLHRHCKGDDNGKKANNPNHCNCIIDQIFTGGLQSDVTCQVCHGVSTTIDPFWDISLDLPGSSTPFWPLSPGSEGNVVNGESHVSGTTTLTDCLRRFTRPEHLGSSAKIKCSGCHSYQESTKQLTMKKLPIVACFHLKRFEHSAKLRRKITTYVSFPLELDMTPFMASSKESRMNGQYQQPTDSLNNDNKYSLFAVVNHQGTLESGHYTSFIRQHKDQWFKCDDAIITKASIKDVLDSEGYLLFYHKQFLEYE
In short: as §1

USP24 = USP24 (UniProt Q9UPU5)
Chain of USP24 (Q9UPU5 whole entry): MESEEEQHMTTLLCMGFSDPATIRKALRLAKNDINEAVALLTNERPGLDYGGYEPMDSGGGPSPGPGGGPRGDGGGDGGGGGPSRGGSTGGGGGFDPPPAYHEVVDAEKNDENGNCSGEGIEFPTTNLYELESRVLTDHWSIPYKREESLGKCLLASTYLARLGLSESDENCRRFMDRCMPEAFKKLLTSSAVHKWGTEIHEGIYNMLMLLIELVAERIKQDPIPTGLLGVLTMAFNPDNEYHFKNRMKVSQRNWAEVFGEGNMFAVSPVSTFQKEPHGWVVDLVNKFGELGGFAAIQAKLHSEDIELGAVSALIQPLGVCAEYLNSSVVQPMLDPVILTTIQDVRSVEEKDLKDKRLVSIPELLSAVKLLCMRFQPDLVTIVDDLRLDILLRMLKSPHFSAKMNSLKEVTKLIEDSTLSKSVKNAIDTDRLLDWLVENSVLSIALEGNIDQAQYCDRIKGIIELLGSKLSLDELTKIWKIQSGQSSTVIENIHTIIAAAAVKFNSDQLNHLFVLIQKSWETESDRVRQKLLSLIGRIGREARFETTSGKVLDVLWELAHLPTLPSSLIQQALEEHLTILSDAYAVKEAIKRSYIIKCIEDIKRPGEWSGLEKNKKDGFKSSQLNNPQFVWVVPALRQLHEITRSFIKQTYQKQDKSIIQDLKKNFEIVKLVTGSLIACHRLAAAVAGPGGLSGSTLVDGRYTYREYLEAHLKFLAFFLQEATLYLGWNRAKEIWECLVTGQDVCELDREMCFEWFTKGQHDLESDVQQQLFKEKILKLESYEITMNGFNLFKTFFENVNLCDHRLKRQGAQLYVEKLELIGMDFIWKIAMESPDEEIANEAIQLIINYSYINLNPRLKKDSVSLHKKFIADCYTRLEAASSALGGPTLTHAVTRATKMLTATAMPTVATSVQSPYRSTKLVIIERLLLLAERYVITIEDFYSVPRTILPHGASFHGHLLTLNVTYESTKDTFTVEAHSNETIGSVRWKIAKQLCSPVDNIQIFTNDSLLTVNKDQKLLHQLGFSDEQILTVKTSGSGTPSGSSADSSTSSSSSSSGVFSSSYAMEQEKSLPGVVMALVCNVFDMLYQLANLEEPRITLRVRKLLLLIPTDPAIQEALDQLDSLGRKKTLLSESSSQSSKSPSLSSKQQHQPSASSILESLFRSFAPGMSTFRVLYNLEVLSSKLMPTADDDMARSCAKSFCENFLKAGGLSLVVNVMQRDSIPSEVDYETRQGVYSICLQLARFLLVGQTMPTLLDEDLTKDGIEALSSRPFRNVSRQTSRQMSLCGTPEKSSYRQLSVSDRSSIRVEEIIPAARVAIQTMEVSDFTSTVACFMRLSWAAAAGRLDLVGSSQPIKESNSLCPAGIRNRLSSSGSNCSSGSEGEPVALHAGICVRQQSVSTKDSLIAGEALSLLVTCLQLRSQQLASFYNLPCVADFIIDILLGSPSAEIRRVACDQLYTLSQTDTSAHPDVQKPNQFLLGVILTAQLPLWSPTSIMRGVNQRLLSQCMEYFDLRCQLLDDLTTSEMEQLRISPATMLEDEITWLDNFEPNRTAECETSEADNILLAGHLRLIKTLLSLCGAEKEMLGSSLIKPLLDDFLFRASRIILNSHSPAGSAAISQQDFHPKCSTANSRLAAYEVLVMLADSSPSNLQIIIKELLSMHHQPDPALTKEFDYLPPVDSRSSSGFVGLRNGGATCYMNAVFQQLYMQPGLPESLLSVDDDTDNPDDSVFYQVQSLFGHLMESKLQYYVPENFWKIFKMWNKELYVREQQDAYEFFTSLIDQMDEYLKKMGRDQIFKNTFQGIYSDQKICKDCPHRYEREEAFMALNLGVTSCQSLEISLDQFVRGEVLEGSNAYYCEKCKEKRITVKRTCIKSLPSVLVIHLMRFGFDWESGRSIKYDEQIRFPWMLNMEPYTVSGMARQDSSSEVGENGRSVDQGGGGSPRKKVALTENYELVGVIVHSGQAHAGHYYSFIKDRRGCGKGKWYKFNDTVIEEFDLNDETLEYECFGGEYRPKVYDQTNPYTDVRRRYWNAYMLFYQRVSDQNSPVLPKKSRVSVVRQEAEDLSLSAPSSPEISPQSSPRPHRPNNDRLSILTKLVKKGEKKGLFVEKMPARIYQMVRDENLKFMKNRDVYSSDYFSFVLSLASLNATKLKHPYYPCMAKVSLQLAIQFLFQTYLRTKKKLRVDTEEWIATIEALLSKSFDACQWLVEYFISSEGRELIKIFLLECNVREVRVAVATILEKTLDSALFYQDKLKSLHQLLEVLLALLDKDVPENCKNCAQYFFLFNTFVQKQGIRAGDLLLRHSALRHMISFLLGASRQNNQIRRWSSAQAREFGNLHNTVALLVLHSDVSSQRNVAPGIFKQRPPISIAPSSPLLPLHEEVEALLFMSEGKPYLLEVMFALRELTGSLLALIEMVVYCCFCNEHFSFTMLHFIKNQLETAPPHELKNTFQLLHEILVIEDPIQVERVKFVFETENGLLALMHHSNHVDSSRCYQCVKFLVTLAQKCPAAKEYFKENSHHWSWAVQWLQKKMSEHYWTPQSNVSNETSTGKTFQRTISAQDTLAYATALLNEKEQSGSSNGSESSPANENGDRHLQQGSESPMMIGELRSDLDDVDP
In short: as §1

USP25 = biological target: T3, USP25 (UniProt Q9UHP3)
T3 sequence (whole entry): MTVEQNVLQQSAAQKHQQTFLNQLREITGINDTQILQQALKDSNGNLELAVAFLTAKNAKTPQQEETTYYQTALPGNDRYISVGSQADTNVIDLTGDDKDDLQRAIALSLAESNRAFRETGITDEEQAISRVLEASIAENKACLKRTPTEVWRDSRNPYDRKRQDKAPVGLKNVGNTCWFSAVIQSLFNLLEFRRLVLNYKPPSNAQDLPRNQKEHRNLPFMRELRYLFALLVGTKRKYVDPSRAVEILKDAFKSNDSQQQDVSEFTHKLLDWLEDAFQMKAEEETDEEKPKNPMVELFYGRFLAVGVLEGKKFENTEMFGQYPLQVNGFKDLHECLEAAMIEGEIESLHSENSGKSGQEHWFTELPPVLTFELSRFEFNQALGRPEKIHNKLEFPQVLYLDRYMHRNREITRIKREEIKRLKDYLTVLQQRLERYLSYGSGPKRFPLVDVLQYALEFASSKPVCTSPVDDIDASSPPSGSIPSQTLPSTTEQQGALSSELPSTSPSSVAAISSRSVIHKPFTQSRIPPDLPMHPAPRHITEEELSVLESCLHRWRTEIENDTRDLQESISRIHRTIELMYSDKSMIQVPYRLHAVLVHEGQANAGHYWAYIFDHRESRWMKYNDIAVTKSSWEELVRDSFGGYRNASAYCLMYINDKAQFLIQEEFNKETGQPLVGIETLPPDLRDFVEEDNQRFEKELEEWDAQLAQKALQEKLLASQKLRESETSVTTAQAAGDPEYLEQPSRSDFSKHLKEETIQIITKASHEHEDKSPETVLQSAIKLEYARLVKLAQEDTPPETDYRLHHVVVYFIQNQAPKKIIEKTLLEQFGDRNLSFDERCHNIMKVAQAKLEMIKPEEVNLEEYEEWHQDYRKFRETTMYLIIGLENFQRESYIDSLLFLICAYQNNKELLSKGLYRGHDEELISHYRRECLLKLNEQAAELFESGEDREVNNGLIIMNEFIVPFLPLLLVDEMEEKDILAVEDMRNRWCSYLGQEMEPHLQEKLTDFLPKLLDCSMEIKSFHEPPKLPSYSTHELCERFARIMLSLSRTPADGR
In short: as §1

USP28 = biological target: T4, USP28 (UniProt Q96RU2)
T4 sequence (whole entry): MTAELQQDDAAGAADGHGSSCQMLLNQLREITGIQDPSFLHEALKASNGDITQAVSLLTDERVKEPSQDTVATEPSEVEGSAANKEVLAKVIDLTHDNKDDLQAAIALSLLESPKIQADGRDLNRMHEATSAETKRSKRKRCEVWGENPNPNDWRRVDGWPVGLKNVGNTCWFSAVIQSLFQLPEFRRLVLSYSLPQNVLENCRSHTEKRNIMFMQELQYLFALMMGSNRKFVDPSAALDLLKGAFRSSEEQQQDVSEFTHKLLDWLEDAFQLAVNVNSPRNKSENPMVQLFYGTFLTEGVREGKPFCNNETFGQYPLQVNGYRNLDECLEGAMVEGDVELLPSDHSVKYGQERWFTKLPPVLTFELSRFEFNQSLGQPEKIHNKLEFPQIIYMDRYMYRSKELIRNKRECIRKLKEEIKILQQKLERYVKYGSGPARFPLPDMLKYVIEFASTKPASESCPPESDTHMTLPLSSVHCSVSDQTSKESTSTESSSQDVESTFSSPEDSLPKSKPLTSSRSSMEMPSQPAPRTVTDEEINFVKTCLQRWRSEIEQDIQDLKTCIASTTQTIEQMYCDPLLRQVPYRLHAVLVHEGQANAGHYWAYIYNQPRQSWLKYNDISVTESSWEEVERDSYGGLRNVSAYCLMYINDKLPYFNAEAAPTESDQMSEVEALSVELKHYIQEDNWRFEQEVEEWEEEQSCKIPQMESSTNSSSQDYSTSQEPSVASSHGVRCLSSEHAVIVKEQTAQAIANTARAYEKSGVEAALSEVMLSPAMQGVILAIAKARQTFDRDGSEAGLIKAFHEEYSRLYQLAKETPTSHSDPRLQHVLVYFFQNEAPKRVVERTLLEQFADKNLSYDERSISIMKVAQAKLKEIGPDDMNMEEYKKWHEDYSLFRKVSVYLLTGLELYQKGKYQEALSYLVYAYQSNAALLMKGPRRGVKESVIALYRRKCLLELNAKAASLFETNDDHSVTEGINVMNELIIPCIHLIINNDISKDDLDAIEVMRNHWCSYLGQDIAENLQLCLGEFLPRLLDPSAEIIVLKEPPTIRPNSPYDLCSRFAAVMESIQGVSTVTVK
In short: as §1

Measured: log2 ratio of Biotin-Ahx-Ub-VS probe labelling

CC(NC(=O)CCl)c1cccc2ccccc12 (stereo not given)
inactive: USP19 -0.242 | USP22 -0.925 | USP24 -0.343 | USP25 -0.33 | USP28 -0.501
